Data taken from ChEMBL document CHEMBL2218924, “A broad activity screen in support of a chemogenomic map for kinase signalling research and drug discovery” (Biochem J, 2013).

Target: Serine/threonine-protein kinase pim-3 (Homo sapiens) (UniProt Q86V86)
Details: at 10 µM

Row | Structure (SMILES) | residual activity
1 | N#C/C(=C1/Nc2ccccc2S1)c1ccnc(NCCc2cccnc2)n1 | 9%
2 | O=C1C(Cl)=C(N2C(=O)CCC2=O)C(=O)c2ccccc21 | 84%
3 | O=C1NC(=O)C(c2c[nH]c3ccccc23)=C1c1c[nH]c2ccccc12 | 73%
4 | COc1ccc2c(c1)c(C1=C(c3c[nH]c4ccccc34)C(=O)NC1=O)cn2CCCN(C)C | 17%
5 | N#Cc1c(NC(=O)c2cccc3ccccc23)sc2c1CCCC2 | 85%
6 | Oc1cccc(-c2nc(N3CCOCC3)c3oc4ncccc4c3n2)c1 | 98%
7 | Cc1cc(C)c(/C=C2\C(=O)Nc3ccccc32)[nH]1 | 101%
8 | COc1cc2nccc(Oc3ccc(NC(=O)Nc4cc(C)on4)c(Cl)c3)c2cc1OC | 105%
9 | CCN1/C(=C/C(C)=O)Sc2ccc(OC)cc21 | 11%
10 | Nc1n[nH]c2nc3ccccc3nc12 | 86%
11 | CC(C)c1nn(-c2c(Cl)cccc2Cl)c2nc(Cc3ccc(OCCO)cc3)[nH]c(=O)c12 | 92%
12 | Fc1ccc(-c2nc3n(c2-c2ccncc2)CCS3)cc1 | 98%

Target: Serine/threonine-protein kinase PLK1 (Homo sapiens) (UniProt P53350)
Sequence (P53350 whole entry): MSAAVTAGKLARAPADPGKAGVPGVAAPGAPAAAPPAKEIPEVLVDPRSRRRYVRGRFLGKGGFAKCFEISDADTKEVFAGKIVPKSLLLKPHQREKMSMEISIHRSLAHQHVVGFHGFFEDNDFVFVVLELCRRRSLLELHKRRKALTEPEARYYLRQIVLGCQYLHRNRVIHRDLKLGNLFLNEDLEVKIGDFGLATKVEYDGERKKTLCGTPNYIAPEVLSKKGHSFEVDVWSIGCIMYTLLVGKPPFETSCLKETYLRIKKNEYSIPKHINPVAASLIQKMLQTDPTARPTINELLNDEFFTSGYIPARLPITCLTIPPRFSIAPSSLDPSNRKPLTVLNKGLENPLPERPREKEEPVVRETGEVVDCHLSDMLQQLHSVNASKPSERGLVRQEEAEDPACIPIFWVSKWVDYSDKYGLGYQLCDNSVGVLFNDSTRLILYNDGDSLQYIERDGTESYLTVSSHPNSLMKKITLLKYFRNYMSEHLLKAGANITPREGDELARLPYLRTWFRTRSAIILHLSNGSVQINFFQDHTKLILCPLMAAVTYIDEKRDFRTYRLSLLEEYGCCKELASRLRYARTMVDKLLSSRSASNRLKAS
Details: at 1 µM

Row | Structure (SMILES) | residual activity
13 | N#C/C(=C\c1ccc(O)c(O)c1)C(=O)NCc1ccccc1 | 86%
14 | COc1cc2c(cc1OC)-c1n[nH]c(Nc3cccc(F)c3)c1C2 | 65%
15 | N#C/C(=C1/Nc2ccccc2S1)c1ccnc(NCCc2cccnc2)n1 | 83%
16 | O=C1C(Cl)=C(N2C(=O)CCC2=O)C(=O)c2ccccc21 | 74%
17 | CCCCc1c(-c2ccc(O)cc2)[nH]c2nccnc12 | 82%
18 | O=C(NC(NC(=S)Nc1ccc(F)c([N+](=O)[O-])c1)C(Cl)(Cl)Cl)C(c1ccccc1)c1ccccc1 (centres undefined) | 102%
19 | N#Cc1c(NC(=O)c2cccc3ccccc23)sc2c1CCCC2 | 94%
20 | CC(C)N(CCC(=O)c1ccc2ccccc2c1)Cc1ccccc1 | 69%
21 | O=C1NC(=O)C(c2cn(CCCn3ccnc3)c3ccccc23)=C1Nc1ccccc1 | 76%
22 | O=c1c(-c2ccc(F)cc2)c(-c2ccncc2)[nH]n1-c1ccc(Cl)cc1 | 77%
23 | COc1ccc(-c2cnc3c(-c4ccsc4)cnn3c2)cc1 | 95%
24 | O=C1Cc2c([nH]c3ccc([N+](=O)[O-])cc23)-c2ccccc2N1 | 105%
25 | COc1ccc(COc2ccc(Cc3cnc(N)nc3N)cc2OC)cc1 | 80%
26 | O=c1cc(N2CCOCC2)oc2c(-c3ccccc3)cccc12 | 61%
27 | Nc1n[nH]c2nc3ccccc3nc12 | 91%
28 | CC(C)c1nn(-c2c(Cl)cccc2Cl)c2nc(Cc3ccc(OCCO)cc3)[nH]c(=O)c12 | 83%
29 | Fc1ccc(-c2nc3n(c2-c2ccncc2)CCS3)cc1 | 91%
